Bioassay records (PubChem BioAssay)
CHT PAM: CHT positive allosteric modulators, primary screen, cell-based, membrane potential dye, choline EC20 | High affinity choline transporter 1 (Homo sapiens), Q9GZV3 | CHT-expressing cells; hits give high values; LV-AA mutant CHT in HEK293 cells | B-score at 10 µM | hit rate 0.49% among 310,000 | AID 488977, 2010;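 active means initial fluorescence not abnormally high and integrated response B-score, plate-corrected, over 3 SD above library mean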
ANO1 activ: TMEM16A chloride channel activators or potentiators, primary screen, cell-based, HTS. Anoctamin-1 (Mus musculus), Q8BHY3. B-score at 10 µM. HEK293 TMEM16A/YFP-H148Q/I152L, iodide quench fluorescence; hits give low values. hit rate 0.3% among 340,000;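 active means fluorescence-ratio B-score plate-corrected deviation score at least 3 library SD below zero, with starting fluorescence score within 5 deviations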;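 further: channel opened by trigger with iodide after compound preincubation; score built on the fluorescence ratio of max minus min over baseline; more negative score means more quench and so TMEM16A activation or potentiation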
Target sequence (Q8BHY3 whole entry, looked up): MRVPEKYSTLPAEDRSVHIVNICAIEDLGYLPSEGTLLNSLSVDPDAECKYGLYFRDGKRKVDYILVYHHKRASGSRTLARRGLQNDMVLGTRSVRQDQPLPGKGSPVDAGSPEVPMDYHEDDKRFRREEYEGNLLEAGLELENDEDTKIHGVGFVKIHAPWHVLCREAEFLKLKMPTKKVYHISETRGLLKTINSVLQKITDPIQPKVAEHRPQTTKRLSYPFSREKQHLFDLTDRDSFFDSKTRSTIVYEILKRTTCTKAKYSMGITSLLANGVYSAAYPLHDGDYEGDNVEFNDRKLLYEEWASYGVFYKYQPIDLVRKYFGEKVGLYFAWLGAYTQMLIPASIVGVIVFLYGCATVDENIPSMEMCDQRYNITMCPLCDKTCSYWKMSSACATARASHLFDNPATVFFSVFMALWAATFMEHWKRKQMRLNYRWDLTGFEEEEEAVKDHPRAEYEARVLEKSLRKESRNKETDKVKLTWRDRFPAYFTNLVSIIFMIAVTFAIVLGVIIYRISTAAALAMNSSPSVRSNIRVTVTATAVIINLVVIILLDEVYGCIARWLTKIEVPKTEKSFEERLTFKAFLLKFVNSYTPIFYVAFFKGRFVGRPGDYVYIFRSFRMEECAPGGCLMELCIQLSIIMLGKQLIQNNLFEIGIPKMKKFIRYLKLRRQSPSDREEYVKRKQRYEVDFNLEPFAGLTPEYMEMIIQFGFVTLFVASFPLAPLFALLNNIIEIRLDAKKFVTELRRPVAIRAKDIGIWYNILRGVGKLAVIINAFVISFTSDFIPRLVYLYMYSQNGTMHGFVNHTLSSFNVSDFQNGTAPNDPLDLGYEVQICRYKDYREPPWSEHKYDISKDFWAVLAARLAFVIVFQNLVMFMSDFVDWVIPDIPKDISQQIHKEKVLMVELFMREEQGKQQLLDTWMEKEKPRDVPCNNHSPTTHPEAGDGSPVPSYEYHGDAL
ANO1 block: TMEM16A chloride channel inhibitors, primary screen, cell-based, HTS; Anoctamin-1 (Mus musculus), Q8BHY3; HEK293 TMEM16A/YFP iodide influx fluorescence, ionomycin; normalized B-score (activity score, 25-100; higher = stronger inhibition) at 10 µM; hit rate 1.2% among 310,000;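 active means ratio plate-corrected score three or more library SD toward inhibition, starting fluorescence score within five deviations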;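 further: score derived from kinetic fluorescence span divided by baseline fluorescence per well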
CHT inh: inhibitors of human choline transporter CHT; AID 488975, 2010; High affinity choline transporter 1 (Homo sapiens), Q9GZV3; hit rate 0.86% among 310,000; CHT-expressing cells, membrane potential dye, choline response; hits give low values; B-score at 10 µM;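 active means B-score over 3 SD under the library average, and starting fluorescence ratio not unusually high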;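 further: choline stimulus applied at its EC90 after an EC20 pre-addition; B-score computed on integrated fluorescence ratio after choline addition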
TMEM16A reconf: TMEM16A chloride channel inhibitors, confirmation, cell-based, re-confirmation. HEK293 TMEM16A/YFP-H148Q, iodide quench fluorescence; ionomycin added to raise cell calcium. shares compounds with ANO1 block. inhibition, % at 10 µM. hit rate 39% among 2,300;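 active means mean duplicate percent inhibition, scaled so buffer wells are 0 and the reference blocker 100, over three buffer SD above buffer mean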
HEK293 Ca mobil: calcium mobilization in TMEM16A/YFP HEK293 cells, confirmation, counter-screen for TMEM16A inhibitor project | shares compounds with ANO1 block | Fluo4 calcium mobilization | calcium response (% of ionomycin), % at 10 µM | hit rate 2% among 2,300 | AID 652231, 2013;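 active means duplicate-averaged calcium signal over 20% of the ionomycin maximum, relative to buffer baseline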;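 further: each well's signal is peak minus trough fluorescence divided by its pre-addition baseline; 0% = buffer wells and 100% = ionomycin wells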
YFP-HEK293 quench: iodide YFP quench changes in parental YFP-HEK293, counter-screen for TMEM16A inhibitor project, cell-based. AID 652233, 2013. 2,300 tested, under 10 active. ionomycin. YFP ratio F(max-min)/F0 at 10 µM. shares compounds with ANO1 block;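 active means yellow fluorescent protein signal ratio exceeding the buffer control mean by over 5 SD of those controls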;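 further: ratio is mean of duplicate wells from kinetic YFP trace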
ClC-1 rat inh: ClC-1 chloride channel inhibition, selectivity assay for TMEM16A inhibitor project, cell-based, voltage-dependent ClC-1. CHO ClC-1-YFP, iodide influx fluorescence quench; iodide control reads 0, buffer control 100. shares compounds with ANO1 block. ratio percent, % at 10 µM. 2,300 tested, under 10 active;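 active means duplicate-mean ratio percent above the mean of iodide-only control wells, which defines zero, plus 5 of their SD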;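 further: higher percent means stronger block of ClC-1 iodide influx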
The depositor's hits bear a star; i = inactive; . = no result given. Compounds with a hit are over-represented: about 2.3% of the library has one in this group of screens.

SMILES	CHT PAM	ANO1 activ	ANO1 block	CHT inh	TMEM16A reconf	HEK293 Ca mobil	YFP-HEK293 quench	ClC-1 rat inh
Cc1cccn2c(=O)nc(SCC(=O)NCc3ccccc3)nc12	i	i	i	i	.	.	.	.
CC(C)(C)NC(=O)COC(=O)c1snc(C(=O)NC2CCCCC2)c1N	i	i	100*	i	i	i	-0.99	-20
CN(C)c1ccnc(SCc2ccccc2Cl)c1C#N	i	i	25*	i	i	i	-0.84	-8
O=C(C1CCN(S(=O)(=O)c2ccc(Cl)cc2)CC1)N1CCN(c2ccccn2)CC1	.	i	.	.	.	.	.	.
Cc1cc2nc(C)n(CCCNC(=O)Nc3ccc(C#N)cc3)c2cc1C	i	i	i	i	.	.	.	.
NC(N)=NN=C1CCCCCCCCCCC1	i	i	i	i	i	i	-1	-8
Cc1cccc(Cc2c(C)nc3c(C(=O)N4CCN(Cc5ccc6c(c5)OCO6)CC4)cnn3c2C)c1	i	i	25*	i	i	i	-1.1	-5
CN(c1ccc(OCC(=O)NC2CCC(O)CC2)cc1)S(=O)(=O)c1ccc(Cl)cc1 (stereo not given)	.	i	.	.	.	.	.	.
C=C(C)C1CC=C(C)/C(=N/NC(=O)CNc2ccc(OCC)cc2)C1 (stereo not given)	i	i	25*	i	i	i	-1.1	0
CC(=O)c1c[nH]c2ccc(C)cc2c1=O	i	i	100*	i	i	i	-0.89	-9
COC(=O)Nc1ccc(S(=O)(=O)N2CCC(Cc3ccccc3)CC2)cc1	i	i	100*	i	i	i	-1.1	-7
O=C(Nc1cccc(C(F)(F)F)c1)c1cccnc1NCCc1ccccc1	i	i	25*	i	i	i	-1.1	-5
N#Cc1c(-c2ccccc2)nc(SCc2cccc(Cl)c2)[nH]c1=O	i	i	100*	i	83%*	i	-0.99	-19
Cn1cc(CNC(=O)c2cc(COc3ccc4c(c3)CCCC4)on2)cn1	i	i	25*	i	i	i	-1.1	-8
C[C@@H]1COC(=O)[C@@H](CC(=O)OC(C)(C)C)C/C=C\C[C@H](CC(=O)NCCO)C(=O)N1	.	i	.	.	.	.	.	.
O=S(=O)(c1ccc2ccccc2c1)N1CCC(c2nc(-c3ccncc3)no2)CC1	i	i	100*	i	17%*	i	-0.93	-6
COc1ccc(CN2CC(=O)N3[C@H]4c5ccccc5OC[C@@H]4[C@H](c4ccccc4)[C@]3(C)C2=O)cc1	.	i	.	.	.	.	.	.
Cn1c(SCC(=O)Nc2nccs2)nnc1-c1ccccn1	i	i	i	i	.	.	.	.
Cc1nc(NCc2ccc3c(c2)OCO3)c2oc3ccccc3c2n1	i	i	25*	i	i	i	-1.2	-4
CC(C)(C)Cc1nnc(NC(=O)CCC2CCCCC2)s1	i	i	i	i	.	.	.	.
Cc1ccsc1C(=O)OCc1csc(-c2ccccc2)n1	i	i	100*	i	16%*	i	-1.1	-4
O=C(COC(=O)c1c(F)cccc1F)Nc1ccc(N2CCCCC2)cc1	.	i	.	.	.	.	.	.
CC(C)Cc1ccc(C(C)C(=O)Nc2cccnc2)cc1 (stereo not given)	i	i	25*	i	52%*	i	-1.1	-12
Cc1ccc(S(=O)(=O)c2c(C)nn(C(C)(C)C)c2OC(=O)C(C)(C)C)cc1	i	i	100*	i	i	i	-0.99	-18
COCC1CCN(C(=O)c2cc(COc3ccc4ncccc4c3)on2)CC1	i	i	25*	i	32%*	i	-0.89	-13
SMILES	CHT PAM	ANO1 activ	ANO1 block	CHT inh	TMEM16A reconf	HEK293 Ca mobil	YFP-HEK293 quench	ClC-1 rat inh
O=[N+]([O-])c1ccc(O)c(-c2nc(-c3ccccc3)c(-c3cccs3)[nH]2)c1	i	i	25*	i	67%*	i	-0.9	-10
CC(Oc1ccc2c(-c3ccccc3)cc(=O)oc2c1)C(=O)NCC(O)c1ccccc1 (stereo not given)	i	i	i	i	.	.	.	.
CCN1C(=O)C(CC(=O)Nc2ccc(F)cc2)N(CCc2ccc(OC)cc2)C1=S (stereo not given)	i	i	25*	i	i	i	-0.96	-1
CN(c1ccc(F)cc1)S(=O)(=O)c1ccc(Cl)c(C(=O)NCC(c2ccco2)N2CCCCC2)c1 (stereo not given)	.	i	.	.	.	.	.	.
CN(Cc1cccc(F)c1)C(=O)c1cc(=O)[nH]c2ccccc12	i	i	i	i	.	.	.	.
COC(=O)c1cn(CCOc2ccccc2OC)c2ccccc12	i	i	25*	i	i	i	-0.92	-18
CN1C(=O)N(C)c2cccc3cccc1c23	i	i	i	i	.	.	.	.
N#C/C(=C\c1ccc(Sc2nc3ccccc3[nH]2)o1)c1ccccc1	i	i	100*	i	22%*	i	-0.93	-20
O=C(COC(=O)Cc1c(Cl)cccc1Cl)Nc1ccccc1-c1ccccc1	i	i	25*	i	i	i	-1	-6
CC(C)(CNC(=O)c1ccc([N+](=O)[O-])c(Cl)c1)CNC(=O)c1ccc([N+](=O)[O-])c(Cl)c1	i	i	100*	i	i	i	-0.82	-16
COc1ccccc1-c1noc(CCC(=O)Nc2cccc(C(F)(F)F)c2)n1	i	i	100*	i	i	i	-1.3	-2
NC(=O)C1CCCN(S(=O)(=O)c2ccc3ccccc3c2)C1 (stereo not given)	i	i	i	i	.	.	.	.
